The source of these data is PubChem BioAssay (NCATS).

Results filed as inconclusive are left out. A number with no mark means an inactive call. Calls come from the whole dose curve; as a rule, active = well fitted cell-killing curve with a large enough effect; inconclusive = small, poorly fitted or top-dose-only effect, or effect the other way; inactive = flat fitted curve, though single readings scatter. Where a SMILES comes first, the peptide text is derived from it. [ ]: non-standard residue; d: D form. 2Abz = Nc1ccccc1C(=O)O
% is set by controls: 0 for no effect and ±100 for the full control effect.

One experiment has as its system C33A. Nature of the experiment: Primary qHTS to identify gynecologic anti-cancer compounds using libraries of approved drugs and bioactive compounds (AID 1345084). Note: nearly all actives have a fitted effect of over 55% in size. The conditions noted are these: Gynecologic cancer cell panel viability, ATPlite luminescence, 48 h; series mostly up to 57.5 µM; activity change, negative = cytotoxicity: at the top concentration. A digest of the protocol:
(§1)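 Five-concentration response, 48 h; readout is ATP-driven luciferase luminescence.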
For the molecule `C/C1=C\C[C@H](O[C@@H]2O[C@H](CO)[C@@H](O)[C@H](O)[C@H]2O)/C(C)=C/[C@H]2OC(=O)[C@H](C)[C@@H]2CC1`, the “activity change, negative = cytotoxicity” value was -3.22% [at 25.3 µM].
Consider `COC(=O)[C@H](CC1C=NC=N1)NCC12CC3CC(CC(C3)C1)C2` (stereo not given in full), for which the “activity change, negative = cytotoxicity” value was 11.8%.
The same measure, in the same setting: then `CC(C)C1=CCC(C)(O)C(OC2OC(CO)C(O)C(O)C2O)C1` (stereo not given), with 1.25% [at 38.5 µM]; and `COc1cc(NC(=O)c2ccccn2)ccc1Cl`, with -1.6%.
For the molecule `NCCOCCOCCNC(=O)Cc1ccc(Nc2nc(NCc3ccc(F)cc3)nc(NCC3CCCCC3)n2)cc1`, the “activity change, negative = cytotoxicity” value was 11.7%.
Take `CCC(NC(=O)CC(NC(=O)C(CO)NC(=O)C(CC)NC(=O)c1ccc[nH]1)c1ccccc1)C(=O)O` (stereo not given): the “activity change, negative = cytotoxicity” value is 6.04% [at 25.3 µM].
Still for that read-out and setting: the value for `C=C1C[C@]23C[C@H]1CC[C@H]2[C@@]12C=C[C@H](O)[C@@](C)(C(=O)O1)[C@H]2[C@@H]3C(=O)O` was -0.885% [at 38.5 µM]; that for `CC(C)CC(=O)OC[C@H]1O[C@@](COC(=O)CC(C)C)(O[C@H]2O[C@H](CO)[C@@H](O)[C@H](O)[C@H]2O)[C@@H](OC(=O)CC(C)C)[C@@H]1OC(=O)CC(C)C` was 7.12% [at 25.3 µM].
Still for that read-out and setting: then `COc1cc(C2c3cc(O)c(OC)cc3CC(CO)C2CO)ccc1O` (stereo not given), with 3.43% [at 38.5 µM].
On the same count and under the same terms, then `N#CCc1ccc(O)cc1O[C@@H]1O[C@H](CO)[C@@H](O)[C@H](O)[C@H]1O`, with -8.14% [at 38.5 µM].
On to `C=C1C[C@@]23CC[C@@H]4[C@](C)(C(=O)O)CCC[C@@]4(C)C2=CC[C@H]1C3`, for which the “activity change, negative = cytotoxicity” value is -4.42%.
For `C[C@@H]1O[C@@H](O[C@H]2[C@H](OC(C#N)c3ccc(O)cc3)O[C@H](CO)[C@@H](O)[C@@H]2O)[C@H](O)[C@H](O)[C@H]1O` (stereo not given in full), the “activity change, negative = cytotoxicity” value is 5.94% [at 25.3 µM].

Another experiment relates to CAOV3. The description is as above. The conditions noted are these: Gynecologic cancer cell panel viability, ATPlite luminescence, 48 h; series mostly up to 57.5 µM; activity change, negative = cytotoxicity: at the top concentration. A digest of the protocol: as §1
Consider `CC(=O)O[C@H](C[C@@H](C)[C@H]1C(=O)[C@H](O)[C@@]2(C)[C@@H]3CCC4C(C)(C)[C@@H](O[C@@H]5OC[C@H](O)[C@H](O)[C@H]5O)CC[C@@]45C[C@@]35CC[C@]12C)[C@@H]1OC1(C)C` (stereo not given in full), for which the “activity change, negative = cytotoxicity” value was 14.2% [at 25.3 µM].
Same read-out and setting: the value for `CC1OC(OC2C(C)OC(OC3C(OC(=O)/C=C/c4ccc(O)cc4)C(CO)OC(OC4(COC(=O)/C=C/c5ccc(O)cc5)OC(CO)C(O)C4O)C3OC3OCC(O)(CO)C3O)C(O)C2O)C(O)C(O)C1O` (stereo not given) was -2.97% [at 11.6 µM]; that for `CC(/C=C/[C@]1(O)[C@@]2(C)CO[C@@]1(C)C[C@@H](O)C2)=C\C(=O)O[C@@H]1O[C@H](CO)[C@@H](O)[C@H](O)[C@H]1O` was 12.9% [at 25.3 µM].
The same measure, in the same setting: then `C=C1C(=O)OC2CC(C)=C(C(C)CCCO[C@@H]3O[C@H](CO)[C@@H](O)[C@H](O)[C@H]3O)C(O)C12` (stereo not given in full), with 0.952% [at 25.3 µM]; and `O=C(O[C@H]1[C@@H]2C[C@@H]3OC[C@@](O)([C@H]2[C@H](O[C@@H]2O[C@H](CO)[C@@H](O)[C@H](O)[C@H]2O)O3)[C@@H]1O)c1ccccc1`, with -3.13% [at 25.3 µM]; and `CC(=O)c1c(C)cc(O)cc1O[C@@H]1O[C@H](CO)[C@@H](O)[C@H](O)[C@H]1O`, with 4.09% [at 38.5 µM].
The same measure, in the same setting: then `CC1CCC(=O)CC(O)C(O)CC(=O)O1` (stereo not given), with 5.73%.
In the case of `CC1(C)CC2C(O)C3=C(CC(C)(O)C2C1)C(=O)OC3O` (stereo not given), the “activity change, negative = cytotoxicity” value is 15.6%.
As for `CC[C@H](/C=C/[C@@H](C)[C@H]1CC[C@H]2[C@@H]3CC=C4C[C@@H](O)CC[C@]4(C)[C@H]3CC[C@]12C)C(C)C`, the activity change, negative = cytotoxicity is 7.88% [at 6.55 µM].
Consider `CC(=O)O[C@H]1[C@H](C)[C@@H](O)[C@H]2[C@@H]1C=C(C(=O)O)[C@H]1C[C@@H]3[C@H]([C@H]21)[C@H]1C(=O)O[C@@H]2CC[C@@]3(C)O[C@]1(O)[C@@H]2C`, for which the “activity change, negative = cytotoxicity” value was -6.51% [at 25.3 µM].
Same read-out and setting: the value for `CC(=O)OC(CSC1CCC(=O)OC(C)CCC(=O)C1)C(=O)O` (stereo not given) was -2.09% [at 38.5 µM]; that for `CC(/C=C/C1(O)C(C)CC(O)CC1(C)C)OC1OC(CO)C(O)C(O)C1O` (stereo not given) was -0.507% [at 38.5 µM].
On the same count and under the same terms, then `CC(=O)N[C@H]1CCN(c2ccc(C3=NOC(CN[S+](=O)([O-])C(C)C)C3)cc2F)C1` (stereo not given in full), with 15.1%; and `CC1CCC2C(C)(C)C(O)CCC2(C)C12Cc1c(O)cc3c(c1O2)C(N)=NC3` (stereo not given), with -4.25% [at 38.5 µM]; and `CNC(=O)Nc1ccc(OC)c(NC(=O)NC(=O)c2cc(F)c(F)cc2Cl)c1`, with -6.93%.
Still for that read-out and setting: the value for `CCCC(N[C@@H](C)C(=O)N1[C@H](C(=O)O)C[C@@H]2CCCC[C@@H]21)C(=O)OCC` (stereo not given in full) was 5.77%; that for `C/C=C(\C)C(=O)O[C@@H](C)[C@H]1CC[C@]2(O)C3CCC4C[C@@H](OC5CC(OC)C(OC6CC(OC)C(OC7CC(OC)C(OC8OC(C)C(OC9OC(CO)C(O)C(O)C9O)C(OC)C8O)C(C)O7)C(C)O6)C(C)O5)CC[C@]4(C)C3[C@H](O)[C@@H](O)[C@]12C` (stereo not given in full) was 3.47% [at 6.55 µM].
Take `CC1OC(O[C@H]2[C@@H](O)C[C@@]3(C)C([C@H](O)C[C@]4(C)C3CC=C3C5CC(C)(C)CC[C@]5(C(=O)OC5OC(CO)C(O)C(O)C5OC5OCC(OC6OCC(OC7OCC(O)C(O)C7O)C(O)C6O)C(OC6OCC(O)(CO)C6O)C5O)CC[C@]34C)[C@]2(C)CO)C(O)C(O)C1O` (stereo not given in full): the activity change, negative = cytotoxicity was -2.76% [at 6.55 µM].
`CCC(=O)N[C@@H]1Cc2ccccc2[C@H](c2ccccc2)C1`: the “activity change, negative = cytotoxicity” value was 9.95%.
Same read-out and setting: then `CCC(C)C1NC(=O)C2CCCN2C(=O)C(C(C)C)NC(=O)c2ccccc2NC(=O)C(Cc2ccc(O)cc2)NC(=O)C(C)NC(=O)C(C(C)O)NC1=O` (stereo not given) (cyclo([2Abz]VPITAY); configuration not given here), with 8.48% [at 25.3 µM]; and `C=C1CCC2C(C)(C(=O)O)CC(O)CC2(C)C1CC/C(C)=C/C(=O)O` (stereo not given), with 0.662% [at 38.5 µM]; and `COc1cc([C@@H]2Oc3c(OC)cc(CCCO)cc3[C@@H]2CO[C@@H]2O[C@H](CO)[C@@H](O)[C@H](O)[C@H]2O)ccc1O`, with 4% [at 25.3 µM].
On to `COc1cccc(-c2ccc([C@@H](Oc3cc(-c4ccc(C[C@H](N)C(=O)O)cc4)nc(N)n3)C(F)(F)F)cc2)c1`, for which the “activity change, negative = cytotoxicity” value was -0.196%.
The same measure, in the same setting: the value for `CCNC(=O)CCC/C=C\C[C@@H]1[C@@H](/C=C/C(O)CCc2ccccc2)[C@@H](O)C[C@@H]1O` (stereo not given in full) was -1.97%.
The same measure, in the same setting: the value for `Cc1[nH]cnc1C1CCN(c2nc3cccc4c3n2CCC4=O)CC1` was 17%.
On the same count and under the same terms, the value for `C=C(C)[C@@H](C)[C@H]1O[C@]23C[C@]4(CO2)C(CCC2[C@@]5(C)CC[C@H](O[C@@H]6OC[C@H](O)[C@H](O[C@@H]7O[C@H](CO)[C@@H](O)[C@H](O)[C@H]7O)[C@H]6O[C@@H]6O[C@@H](CO)[C@H](O)[C@H]6O)C(C)(C)C5CC[C@]24C)C3[C@@](C)(O)[C@@H]1OC(C)=O` (stereo not given in full) was 12.4% [at 11.6 µM].
Turning to `C/C1=C\C[C@H](O[C@@H]2O[C@H](CO)[C@@H](O)[C@H](O)[C@H]2O)/C(C)=C/[C@H]2OC(=O)[C@H](C)[C@@H]2CC1`, the “activity change, negative = cytotoxicity” value is 15.9% [at 25.3 µM].
Take `COC(=O)[C@H](CC1C=NC=N1)NCC12CC3CC(CC(C3)C1)C2` (stereo not given in full): the “activity change, negative = cytotoxicity” value was 30.7%.
Still for that read-out and setting: then `CC(C)C1=CCC(C)(O)C(OC2OC(CO)C(O)C(O)C2O)C1` (stereo not given), with 10.4% [at 38.5 µM]; and `COc1cc(NC(=O)c2ccccn2)ccc1Cl`, with 1.22%.
On the same count and under the same terms, the value for `NCCOCCOCCNC(=O)Cc1ccc(Nc2nc(NCc3ccc(F)cc3)nc(NCC3CCCCC3)n2)cc1` was 15.2%; that for `CCC(NC(=O)CC(NC(=O)C(CO)NC(=O)C(CC)NC(=O)c1ccc[nH]1)c1ccccc1)C(=O)O` (stereo not given) was 20.9% [at 25.3 µM]; that for `C=C1C[C@]23C[C@H]1CC[C@H]2[C@@]12C=C[C@H](O)[C@@](C)(C(=O)O1)[C@H]2[C@@H]3C(=O)O` was 0.494% [at 38.5 µM].
Still for that read-out and setting: then `CC(C)CC(=O)OC[C@H]1O[C@@](COC(=O)CC(C)C)(O[C@H]2O[C@H](CO)[C@@H](O)[C@H](O)[C@H]2O)[C@@H](OC(=O)CC(C)C)[C@@H]1OC(=O)CC(C)C`, with -10.2% [at 25.3 µM]; and `COc1cc(C2c3cc(O)c(OC)cc3CC(CO)C2CO)ccc1O` (stereo not given), with 26% [at 38.5 µM]; and `N#CCc1ccc(O)cc1O[C@@H]1O[C@H](CO)[C@@H](O)[C@H](O)[C@H]1O`, with 6.93% [at 38.5 µM].
In the case of `C=C1C[C@@]23CC[C@@H]4[C@](C)(C(=O)O)CCC[C@@]4(C)C2=CC[C@H]1C3`, the “activity change, negative = cytotoxicity” value is -0.697%.
Consider `C[C@@H]1O[C@@H](O[C@H]2[C@H](OC(C#N)c3ccc(O)cc3)O[C@H](CO)[C@@H](O)[C@@H]2O)[C@H](O)[C@H](O)[C@H]1O` (stereo not given in full), for which the “activity change, negative = cytotoxicity” value is 14.7% [at 25.3 µM].
